Drawing on ChEMBL document CHEMBL3988442, “University of Dundee, Small-Polar-MMV Screening Library” (2021), this text covers Percent Effect for nine compounds.

What all share (set-up): scale not given: direction of the effect not stated beside the values
Assay [1] addresses Protein translocase subunit SecA (Escherichia coli (strain K12)) (UniProt P10408). Description: Assay to Identify E. coli SecA ATPase Inhibitors. Particulars: 30 µM. The class given is functional.
The target in assay [2] is T1, Ubiquitin-activating enzyme e1, putative (Leishmania donovani (strain BPK282A1)) (UniProt E9BSI1).
T1 sequence (whole entry): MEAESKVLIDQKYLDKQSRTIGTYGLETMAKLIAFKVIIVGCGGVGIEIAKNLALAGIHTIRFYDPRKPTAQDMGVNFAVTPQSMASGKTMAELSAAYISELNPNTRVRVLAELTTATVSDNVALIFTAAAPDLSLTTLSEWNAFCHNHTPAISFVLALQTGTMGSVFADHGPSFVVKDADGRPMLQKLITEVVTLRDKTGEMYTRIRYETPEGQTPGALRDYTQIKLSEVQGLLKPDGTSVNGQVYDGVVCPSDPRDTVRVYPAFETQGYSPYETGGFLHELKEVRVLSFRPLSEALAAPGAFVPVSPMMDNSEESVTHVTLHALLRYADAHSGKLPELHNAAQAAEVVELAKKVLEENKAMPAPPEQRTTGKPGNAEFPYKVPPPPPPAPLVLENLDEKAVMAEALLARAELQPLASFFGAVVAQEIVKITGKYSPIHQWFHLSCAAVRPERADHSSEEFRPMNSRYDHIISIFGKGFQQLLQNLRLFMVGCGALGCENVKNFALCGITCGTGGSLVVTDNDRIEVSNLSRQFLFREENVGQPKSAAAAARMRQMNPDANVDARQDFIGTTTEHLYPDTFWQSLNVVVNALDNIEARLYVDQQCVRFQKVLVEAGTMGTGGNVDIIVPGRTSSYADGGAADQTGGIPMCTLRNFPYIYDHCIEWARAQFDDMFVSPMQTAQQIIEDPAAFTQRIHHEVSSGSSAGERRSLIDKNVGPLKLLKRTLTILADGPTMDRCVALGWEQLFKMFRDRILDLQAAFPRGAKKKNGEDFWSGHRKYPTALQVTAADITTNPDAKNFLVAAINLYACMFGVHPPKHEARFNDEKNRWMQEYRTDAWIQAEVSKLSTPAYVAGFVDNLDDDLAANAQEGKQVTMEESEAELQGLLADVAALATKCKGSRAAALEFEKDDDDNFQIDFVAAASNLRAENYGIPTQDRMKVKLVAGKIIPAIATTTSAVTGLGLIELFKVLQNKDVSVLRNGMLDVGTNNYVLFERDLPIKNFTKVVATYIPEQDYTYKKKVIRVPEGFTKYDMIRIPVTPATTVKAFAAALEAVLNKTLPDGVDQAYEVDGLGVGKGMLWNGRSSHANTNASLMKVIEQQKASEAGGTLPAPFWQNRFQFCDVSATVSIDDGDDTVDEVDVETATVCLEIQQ
The assay is described as follows: Leishmania donovani Ubiquitin Activating Enzyme (LdE1). Type of assay: functional. Particulars: 30 µM.

The target of assay [3] is AMP-activated protein kinase, AMPK (Homo sapiens) (UniProt P54646+O43741+P54619+Q9UGJ0+Q9Y478+Q13131+Q9UGI9). Description: AMP-dependent Kinase enzyme assay. An in vitro enzyme assay that detects ADP turnover that is directly proportional to AMPK activity. This uses naive AMPK that is activated during the assay with MK-8722. Particulars: 30 µM. The class given is functional.

In assay [4] the target is Sialic acid-binding Ig-like lectin 9 (Homo sapiens) (UniProt Q9Y336). Description: Hs-Siglec9 ALPHAscreen SOP 20170721. The settings on record: 10 µM.
Sialic acid-binding Ig-like lectin 9 (Homo sapiens), sequence (Q9Y336 whole entry): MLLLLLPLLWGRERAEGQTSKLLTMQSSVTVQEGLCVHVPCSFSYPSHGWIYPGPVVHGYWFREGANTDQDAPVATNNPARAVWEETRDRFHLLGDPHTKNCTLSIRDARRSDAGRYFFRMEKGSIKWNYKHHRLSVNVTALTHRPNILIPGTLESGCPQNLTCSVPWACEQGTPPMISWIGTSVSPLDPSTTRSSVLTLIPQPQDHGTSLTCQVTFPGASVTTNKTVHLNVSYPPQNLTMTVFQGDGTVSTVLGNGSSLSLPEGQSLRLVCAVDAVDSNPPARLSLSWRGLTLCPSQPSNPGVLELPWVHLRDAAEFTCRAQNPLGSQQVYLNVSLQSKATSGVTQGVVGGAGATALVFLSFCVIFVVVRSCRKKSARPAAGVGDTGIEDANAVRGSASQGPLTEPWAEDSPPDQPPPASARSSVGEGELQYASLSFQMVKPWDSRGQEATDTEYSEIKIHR
The subject of the next assay is Trypanosoma cruzi. The assay is described as follows: Trypanosoma cruzi phosphomannomutase and mannose-1-phosphate guanylyltransferase assay. The class given is functional. The settings on record: 10 µM.
Assay [5] concerns the target T2, Arginase-2, mitochondrial (Homo sapiens) (UniProt P78540).
T2 sequence (whole entry): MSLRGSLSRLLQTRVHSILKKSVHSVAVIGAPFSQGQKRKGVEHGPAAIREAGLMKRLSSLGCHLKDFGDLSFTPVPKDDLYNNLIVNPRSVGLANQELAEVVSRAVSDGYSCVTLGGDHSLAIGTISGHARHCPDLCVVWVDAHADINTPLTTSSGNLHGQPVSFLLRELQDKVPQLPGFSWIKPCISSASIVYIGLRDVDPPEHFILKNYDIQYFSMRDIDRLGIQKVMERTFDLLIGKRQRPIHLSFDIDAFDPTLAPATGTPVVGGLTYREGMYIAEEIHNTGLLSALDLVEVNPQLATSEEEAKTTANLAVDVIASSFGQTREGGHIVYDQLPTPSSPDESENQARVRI
The assay is described as follows: in vitro enzyme assay to detect the production of urea directly proportional to the activity of Arginase II. Note: in the data most compounds retested in dose-response had high values. The settings on record: 33.3 µM. The class given is functional.

The target of assay [6] is T3, Proteasome subunit beta (Trypanosoma cruzi) (UniProt O96673).
T3 sequence (whole entry): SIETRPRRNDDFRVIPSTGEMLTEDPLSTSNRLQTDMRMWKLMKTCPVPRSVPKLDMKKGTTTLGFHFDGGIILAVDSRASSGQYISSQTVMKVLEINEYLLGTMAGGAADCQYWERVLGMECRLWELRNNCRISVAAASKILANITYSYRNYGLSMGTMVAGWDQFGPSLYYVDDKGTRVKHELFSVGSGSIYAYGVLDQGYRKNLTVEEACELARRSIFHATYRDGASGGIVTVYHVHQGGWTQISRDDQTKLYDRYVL
Description: Trypanosoma cruzi proteasome chymotrypsin-like activity (TcProtChymo) assay. Note: in the data most compounds retested in dose-response had high values. Type of assay: functional. Particulars: 9.37 µM.

The species entered for a further assay is Homo sapiens. Description: To identify inhibition of the IFN signalling (Jak-Stat) pathway via expression of an eGFP reporter gene under the control of an IFN-stimulated response element (ISRE) containing MxA promoter. Type of assay: functional. The settings on record: 30 µM. A general note: In a reporter assay the amount or activity of a reporter protein is the signal.

Assay [7] deals with T4, Tyrosyl-tRNA synthetase, putative (Trypanosoma cruzi (strain CL Brener)) (UniProt Q4DSP6).
T4 sequence (whole entry): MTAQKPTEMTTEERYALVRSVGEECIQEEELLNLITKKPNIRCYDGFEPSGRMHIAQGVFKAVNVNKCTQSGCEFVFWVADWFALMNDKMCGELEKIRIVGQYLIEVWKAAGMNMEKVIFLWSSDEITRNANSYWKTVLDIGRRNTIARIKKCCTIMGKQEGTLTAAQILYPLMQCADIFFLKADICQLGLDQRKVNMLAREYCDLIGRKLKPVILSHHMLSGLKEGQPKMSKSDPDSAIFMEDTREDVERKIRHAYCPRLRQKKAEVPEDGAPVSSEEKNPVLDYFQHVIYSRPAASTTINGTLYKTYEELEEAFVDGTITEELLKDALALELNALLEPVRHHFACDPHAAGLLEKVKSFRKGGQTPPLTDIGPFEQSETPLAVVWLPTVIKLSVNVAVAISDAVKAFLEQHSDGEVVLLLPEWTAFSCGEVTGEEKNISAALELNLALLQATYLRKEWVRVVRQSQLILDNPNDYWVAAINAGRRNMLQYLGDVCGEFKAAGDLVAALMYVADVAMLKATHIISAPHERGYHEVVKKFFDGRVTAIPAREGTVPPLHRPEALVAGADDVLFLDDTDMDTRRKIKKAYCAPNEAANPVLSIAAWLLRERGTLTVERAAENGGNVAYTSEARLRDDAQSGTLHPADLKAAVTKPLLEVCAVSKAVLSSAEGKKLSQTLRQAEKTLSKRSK
Description: Trypanosoma cruzi tyrosyl tRNA synthetase (TcYRS) _High Tyrosine SOP. Note: in the data most compounds retested in dose-response had high values. Particulars: 30 µM. Type of assay: functional.

Assay [8] has as its target T4, Tyrosyl-tRNA synthetase, putative (Trypanosoma cruzi (strain CL Brener)). Description: Trypanosoma cruzi tyrosyl tRNA synthetase (TcYRS) SOP. Type of assay: functional. The settings on record: 30 µM.
Assay [9] has as its target Chromo domain-containing protein 1 (Saccharomyces cerevisiae (strain ATCC 204508 / S288c) (Baker's yeast)) (UniProt P32657). Description: ScCHD-1 Enzyme Inhibition Assay. Note: in the data most compounds retested in dose-response had high values. Type of assay: functional. The settings on record: 30 µM.

The structures appear in SMILES notation. For part of these data: Results with a measured potency or affinity are listed apart.

Chromo domain-containing protein 1 (Saccharomyces cerevisiae (strain ATCC 204508 / S288c) (Baker's yeast)), sequence (P32657 whole entry, the tested form may be a part): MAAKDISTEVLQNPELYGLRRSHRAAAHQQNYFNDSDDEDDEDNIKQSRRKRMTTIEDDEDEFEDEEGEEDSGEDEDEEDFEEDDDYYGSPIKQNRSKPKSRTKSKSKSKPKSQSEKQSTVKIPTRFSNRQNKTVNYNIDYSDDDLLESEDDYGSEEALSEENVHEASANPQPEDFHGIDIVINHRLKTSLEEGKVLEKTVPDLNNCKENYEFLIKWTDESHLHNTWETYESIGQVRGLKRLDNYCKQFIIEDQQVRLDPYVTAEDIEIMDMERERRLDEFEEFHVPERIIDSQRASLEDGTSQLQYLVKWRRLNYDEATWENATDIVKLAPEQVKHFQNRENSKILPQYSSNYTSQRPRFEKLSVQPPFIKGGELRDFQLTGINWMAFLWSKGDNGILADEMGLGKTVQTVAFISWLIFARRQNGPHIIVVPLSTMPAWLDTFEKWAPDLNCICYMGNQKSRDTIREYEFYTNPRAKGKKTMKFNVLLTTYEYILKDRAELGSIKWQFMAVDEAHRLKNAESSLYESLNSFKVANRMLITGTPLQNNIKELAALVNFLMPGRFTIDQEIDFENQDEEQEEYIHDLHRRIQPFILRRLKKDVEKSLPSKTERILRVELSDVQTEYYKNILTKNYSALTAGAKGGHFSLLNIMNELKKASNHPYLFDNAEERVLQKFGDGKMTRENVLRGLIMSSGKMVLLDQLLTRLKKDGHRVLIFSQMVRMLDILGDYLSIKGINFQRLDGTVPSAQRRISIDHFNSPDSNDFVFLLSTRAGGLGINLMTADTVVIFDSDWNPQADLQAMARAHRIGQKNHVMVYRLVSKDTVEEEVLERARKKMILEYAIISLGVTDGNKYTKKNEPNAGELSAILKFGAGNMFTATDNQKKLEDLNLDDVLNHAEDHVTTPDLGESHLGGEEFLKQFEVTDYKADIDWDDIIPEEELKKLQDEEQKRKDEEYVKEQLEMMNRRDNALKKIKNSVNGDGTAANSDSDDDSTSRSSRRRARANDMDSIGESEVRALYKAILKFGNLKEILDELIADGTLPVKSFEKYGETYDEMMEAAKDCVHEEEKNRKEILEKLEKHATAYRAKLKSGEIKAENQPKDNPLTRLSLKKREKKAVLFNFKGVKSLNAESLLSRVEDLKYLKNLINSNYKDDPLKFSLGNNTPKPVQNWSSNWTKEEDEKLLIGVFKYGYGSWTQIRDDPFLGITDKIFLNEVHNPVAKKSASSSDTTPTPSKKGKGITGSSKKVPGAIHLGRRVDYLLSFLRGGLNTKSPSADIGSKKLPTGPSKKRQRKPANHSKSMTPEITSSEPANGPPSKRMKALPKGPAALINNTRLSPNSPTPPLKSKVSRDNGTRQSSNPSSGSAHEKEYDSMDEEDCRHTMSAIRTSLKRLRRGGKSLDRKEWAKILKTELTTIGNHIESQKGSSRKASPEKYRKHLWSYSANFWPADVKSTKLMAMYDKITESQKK
Protein translocase subunit SecA (Escherichia coli (strain K12)), sequence (P10408 whole entry): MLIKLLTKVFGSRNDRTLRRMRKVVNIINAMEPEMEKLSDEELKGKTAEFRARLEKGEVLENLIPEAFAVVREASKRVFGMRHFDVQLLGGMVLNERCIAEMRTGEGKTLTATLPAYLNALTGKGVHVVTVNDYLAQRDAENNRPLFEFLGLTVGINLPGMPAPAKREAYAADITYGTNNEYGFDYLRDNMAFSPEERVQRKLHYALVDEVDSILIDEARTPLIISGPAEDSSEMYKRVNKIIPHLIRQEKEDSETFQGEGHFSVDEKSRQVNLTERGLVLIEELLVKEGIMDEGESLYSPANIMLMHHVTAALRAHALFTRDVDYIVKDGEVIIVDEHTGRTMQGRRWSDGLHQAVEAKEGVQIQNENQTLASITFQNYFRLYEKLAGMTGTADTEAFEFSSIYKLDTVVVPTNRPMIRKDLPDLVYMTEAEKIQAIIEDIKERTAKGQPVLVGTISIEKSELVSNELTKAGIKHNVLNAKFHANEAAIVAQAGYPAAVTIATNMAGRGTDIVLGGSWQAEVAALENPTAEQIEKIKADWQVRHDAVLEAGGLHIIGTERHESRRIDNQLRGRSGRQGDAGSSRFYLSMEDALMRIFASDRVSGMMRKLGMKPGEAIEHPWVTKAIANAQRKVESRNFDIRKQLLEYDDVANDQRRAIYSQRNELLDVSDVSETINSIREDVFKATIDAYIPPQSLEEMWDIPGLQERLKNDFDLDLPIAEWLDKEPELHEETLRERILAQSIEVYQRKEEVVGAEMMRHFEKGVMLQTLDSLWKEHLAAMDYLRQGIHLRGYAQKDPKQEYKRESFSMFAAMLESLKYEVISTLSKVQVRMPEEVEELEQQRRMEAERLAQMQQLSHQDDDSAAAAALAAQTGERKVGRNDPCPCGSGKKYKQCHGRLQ

As for `CNC(=O)[C@H]1C[C@@H]2CN(C(=O)c3ccco3)C[C@@H]2N1S(C)(=O)=O`, the Percent Effect in assay [1] is -2.51%; in assay [2] it was 13.3%; in [3], -0.761%; in [4], -3.21%; with Trypanosoma cruzi, 3.48%; in assay [5], 90.5%. The Percent Effect is 12.7% in [6]; -4.85% in the assay filed under Homo sapiens; 6.25% in [7]; 17.5% in [8]; -6.67% in [9].
As for `Clc1snnc1CN1CCCC(Cn2cncn2)C1` (centres undefined), the Percent Effect in assay [1] is -1.77%; in [2] it was 17.7%; in [3], -3.42%; in assay [4], -8.68%; in the assay with Trypanosoma cruzi, 1.98%; in assay [5], -1.52%. Besides, the Percent Effect in assay [6] was 18.6%; in the assay listed under Homo sapiens, 6.4%; in assay [7], 10.3%; in assay [8], 29.1%; in assay [9], -10.8%.
Turning to `Cc1c[nH]c(CN(C)c2nc(C3CCCC3)nc3c2cnn3C)n1`, the Percent Effect in assay [1] was -3.47%; in assay [2], 1.39%; in assay [3] it was 3.98%; in assay [4], -7.75%; in the assay with Trypanosoma cruzi, -3.01%; in assay [5], 2.21%. Further, the Percent Effect was 3.68% in assay [6]; -3.43% in the assay listed under Homo sapiens; 0% in assay [7]; 2.56% in assay [8]; -2.96% in [9].
In the case of `CCCS(=O)(=O)N1CCC(NC(=O)c2cc(C)c(CC)s2)CC1`, the Percent Effect in assay [1] was -1.6%; in assay [2], 2.67%; in assay [3], -3.07%; in assay [4] it was 10.4%; with Trypanosoma cruzi it was 5.94%; in [5] it was -2.08%. Further, the Percent Effect in assay [6] amounted to 7.15%; in the assay listed under Homo sapiens it was 13.4%; in [7] it was 6.01%; in [8] it was 18.5%; in assay [9], 1.12%.
As to `Cn1cnnc1C1CCCN(C(=O)NCCc2ccccc2F)C1` (centres undefined), the Percent Effect is -3% in assay [1]; 10.4% in assay [2]; -0.267% in [3]; -7.57% in [4]; 5.97% in the assay with Trypanosoma cruzi; 6.53% in assay [5]. Also, the Percent Effect in assay [6] is 6.71%; in the assay listed under Homo sapiens it was 11.1%; in assay [7], 3.81%; in assay [8], 14.1%; in assay [9], -9.4%.
For the compound `CCCNC(=O)CNc1ccc(C(=O)N2CCCCC2C)cc1C` (centres undefined), the Percent Effect in assay [1] was -7.8%; in assay [2], 18.2%; in [3] it was 1.99%; in assay [4], -9.58%; in the assay with Trypanosoma cruzi, -8.99%; in assay [5], 0.712%. Moreover, the Percent Effect in assay [6] is 8.62%; in the assay filed under Homo sapiens, 35.5%; in assay [7], 5.83%; in [8], 12.2%; in [9] it was -8%.
For `c1ncn(Cc2cnc3n2CCN(Cc2ccsc2)CC3)n1`, the Percent Effect in [1] is -7.34%; in assay [2], 5.33%; in [3] it was 7.1%; in [4], 2.34%; in the assay on Trypanosoma cruzi, -5.32%; in assay [5] it was -2.1%. Moreover, the Percent Effect was determined as 5.9% in [6]; 14.2% in the assay listed under Homo sapiens; 2.13% in [7]; 8.97% in assay [8]; 2.03% in assay [9].
For `CCO[C@@H]1CC[C@H]2[C@H]1OCCN2C(=O)C1CCOCC1`, the Percent Effect in assay [1] is -5.85%; in assay [2] it was 21.6%; in assay [3], -7.07%; in [4], 5.16%; in the assay with Trypanosoma cruzi, 3.32%; in [5], 3.33%. Also, the Percent Effect in [6] was 18.2%; in the assay filed under Homo sapiens, 2.97%; in assay [7], 10.9%; in [8] it was 1.22%; in assay [9], -4.28%.
For the compound `O=S(=O)(N1CCCCC1)N1CCc2nc(C3CCNCC3)ncc2C1`, the Percent Effect in [1] is -2.16%; in [2], -4.05%; in assay [3], 0.892%; in assay [4] it was 4.08%; in the assay on Trypanosoma cruzi it was -1.78%; in assay [5], -3.94%. Moreover, the Percent Effect was 12.8% in assay [6]; 5.01% in the assay filed under Homo sapiens; 3.23% in assay [7]; 1.3% in assay [8]; -20.6% in assay [9].
